In PubChem BioAssay (NCI) one finds growth data, which are given here for 37 compounds.

Compounds without any hit were thinned out: in the full panel of roughly 83,000, 20% have a hit.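 Compound tested at a single concentration for 48 hours in 96-well plates; a percent growth value below 10 was scored as active.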 Calls of active or inactive are those of the source.

For the assay, the system named is UACC-257 melanoma. As to the kind of experiment: NCI-60 one-dose screen, 48 h (100 = growth as untreated, 0 = no growth, -100 = all killed). The settings on record: 10 µM unless noted.
On to `COc1cc2c(=O)n(C3CCCCCCC3)c3c4cc[nH]c4ncc3c2cc1OC`, for which the growth is 93.8% (inactive).

Turning to `C1CCC([PH+](C2CCCCC2)C2CCCCC2[PH+](C2CCCCC2)C2CCCCC2)CC1.[Au].[CH-]1CCCCC1CC1CCCC[N-]1` (configuration not stated), the growth was -37.3% (active).

With `CCCCN1CCCC[C@@H]1C(=O)N[C@H](C(=O)N(C)[C@H](C[C@@H](OC(C)=O)c1nc(C(=O)NC2CCC(C(=O)OC)CC2)cs1)C(C)C)C(C)C` (some centres not stated), the growth is 59.4% (inactive).

Turning to `CS(=O)(=O)CCN1CC2CCCC(C2)C1`, the growth was 104% (inactive).

For the compound `COC(=O)[C@@H](C)C[C@H](Cc1ccccc1)NC(=O)c1nc([C@@H](C[C@H](C(C)C)N(C)C(=O)[C@@H](NC(=O)[C@H]2CCCCN2C)C(C)C)OC(C)=O)sc1C(C)C`, the growth is 50.7% (inactive).

Regarding `C=CC[Se]C(=O)c1ccccc1OC(C)=O`, the growth is 5.44% (active).

Take `CC(C)[C@@H]1NC(=O)[C@]2(C)CSC(=N2)c2csc(n2)CNC(=O)C[C@@H](/C=C/CCS)OC1=O`: the growth is -42.5% (active).

For the compound `Clc1cccc(Cl)c1Cl`, the growth was 86.6% (inactive).

Regarding `O=C(CC1(O)C(=O)Nc2ccc(Cl)cc21)c1ccc(C(=O)NCC2CCC3(CC2)OOC2(CCCCC2)OO3)cc1` (configuration not stated), the growth is 37.8% (inactive).

Consider `COc1ccc(C(O)(C(=O)O)c2ccc(OC)cc2)cc1`, for which the growth was 90.6% (inactive).

Take `CCn1c2ccccc2c2cc(C(=O)c3ccc(C)c4ccccc34)ccc21`: the growth is 36.9% (inactive).

Take `COC(=O)[C@]12CCC(C)(C)C[C@H]1[C@H]1C(=O)C[C@@H]3[C@@]4(C)C[C@@]5(CC(C)(C)[C@@H]4CC[C@@]3(C)[C@]1(C)CC2)OO[C@@](C)(C(F)(F)F)O5`: the growth was 102% (inactive).

With `CC[C@]12C=CCN3CC[C@@]4(c5ccc(OC)cc5N(C)[C@H]4[C@@](O)(C(=O)OC)[C@@H]1OC(=O)CCCC[P+](c1ccccc1)(c1ccccc1)c1ccccc1)[C@@H]32`, the growth was 2.15% (active).

As for `CCCCCCCCOC(=O)CCN1CC1`, the growth was 103% (inactive).

Regarding `CC1[C@H](C)OC(=O)CC(O)CC(O)CC(O)CCC(O)C(O)C[C@]2(O)CC(O)C(C(=O)O)C(CC(OC3O[C@H](C)[C@@H](O)[C@H](N)[C@@H]3O)/C=C/C=C/C=C/C=C/CC/C=C/C=C/[C@H](C)[C@H]1O)O2` (some centres not stated), the growth is 101% (inactive).

Take `c1cc2c(c3c1CCNC3)OCO2`: the growth was 78.5% (inactive).

Turning to `Cc1ccc(N2COOC3(OOC2)C2CC4CC(C2)CC3C4)cc1`, the growth was 95.3% (inactive).

Turning to `O=C(CC1(O)C(=O)N(Cc2ccccc2)c2ccc(Br)cc21)c1ccc(C(=O)NCC2CCC3(CC2)OOC2(CCCCC2)OO3)cc1` (configuration not stated), the growth was 57% (inactive).

On to `C[C@@H]1C[C@@]2(C)[C@@H](CC[C@@H]3[C@@H]2CC[C@]2(C)C(=O)CC[C@@H]32)CC1=O`, for which the growth is 113% (inactive).

With `CCN(CC)c1ccc2c(c1)OC(N)=C(C#N)C2c1cc(OC)c2c(c1)OCO2` (configuration not stated), the growth was 77.7% (inactive).

For the compound `O=P(Oc1ccc(Cl)cc1)(N1CC1)N1CC1`, the growth was 94.8% (inactive).

As to `O=[N+]([O-])c1cc(I)cc([N+](=O)[O-])c1`, the growth was 98% (inactive).

As to `CC(=O)O[C@H](C[C@H](C(C)C)N(C)C(=O)[C@@H](NC(=O)[C@H]1CCCCN1C)C(C)(C)C)c1nc(C(=O)N[C@@H](Cc2ccccc2)C[C@H](C)C(=O)O)cs1`, the growth is 47% (inactive).

`CC[C@H](C)[C@H](NC(=O)[C@H]1CCCCN1C)C(=O)N(C)[C@H](C[C@@H](O)c1nc(C(=O)N[C@@H](Cc2ccccc2)C[C@H](C)C(=O)O)cs1)C(C)C`: the growth is 76.1% (inactive).

`CN1CCC(O)(c2ccc(F)cc2)C(C(=O)c2ccc(F)cc2)C1` (configuration not stated): the growth was 106% (inactive).

Regarding `O=C1NC(=O)C(=Cc2cccn2CCCCCn2c3ccccc3c(=O)c3ccccc32)C(=O)N1`, the growth was 104% (inactive).

For the compound `COC(=O)[C@@H](C[C@H](Cc1ccccc1)NC(=O)c1csc([C@@H](C[C@H](C(C)C)N(C)C(=O)[C@@H](NC(=O)[C@H]2CCCCN2C)C(C)C)OC(C)=O)n1)NC(=O)OCc1ccccc1`, the growth was 6.49% [9.5 µM] (active).

As to `CN(C)CCCOc1ccc2c(c1)c(C(=O)C(=O)NCCO)cn2Cc1ccccc1`, the growth is 102% (inactive).

Take `COc1cc(C=Nc2cc(Cl)cc(Cl)c2)ccc1N(CCCl)CCCl`: the growth is 100% (inactive).

On to `CCOC(=O)N[C@H]1CCc2c(Br)c(OC)c(OC)c(OC)c2-c2ccc(SC)c(=O)cc21`, for which the growth was 67.5% (inactive).

On to `C/C(CC(C)(C)N1CC1)=N\NC(=O)Nc1cccc2ccccc12`, for which the growth is 86.4% (inactive).

On to `C[C@]12CCc3sc(-c4ccccc4O)nc3C1=CC[C@@H]1[C@@H]2CC[C@]2(C)C(=O)CC[C@@H]12`, for which the growth is 107% (inactive).

Take `CC[C@H](C)[C@H](NC(=O)[C@H]1CCCCN1C)C(=O)N(C)[C@H](CC(=O)c1nc(C(=O)N[C@@H](Cc2ccccc2)C[C@H](C)C(=O)O)cs1)C(C)C`: the growth is 74% (inactive).

As to `COc1cccc(/C=C/[N+](=O)[O-])c1`, the growth was 83.1% (inactive).

As for `O=C1CC2(CC3(Cl)C(Cl)=C(Cl)C2(Cl)C3(Cl)Cl)C(=O)O1` (configuration not stated), the growth is 107% (inactive).

With `CC12CCC3C(CCC4=CC(=O)CCC43CF)C1CCC2=O` (configuration not stated), the growth was 97% (inactive).

In the case of `Nc1ccc(-c2nc3cc(F)ccc3[se]2)cc1F`, the growth is 98.1% (inactive).
